# Rows were chosen to be rich in hits. Some 9.2% of all compounds tested hit in one or more screens of this group.
# SMN2 splice up: qHTS Assay for Enhancers of SMN2 Splice Variant Expression | HEK293 SMN2-luciferase splicing reporter, luminescence, 30-36 h | Potency, µM (highest dose often 46.1 µM), for inactives: at the highest dose activity change, positive = activation, hits mostly activators | actives 2.8% (n = 210,000); further: % of control where 0% means no effect; nearly all actives have a fitted effect of over 55% in size
#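 HEK293 cells carry an SMN2 […]–luciferase reporter in which exon 7 inclusion puts luciferase in frame. Cells were plated 10-12 h before compound addition, then incubated 30-36 h at 37C. ONE-Glo luminescence was read; sodium butyrate at 4.5 mM final served as control.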
# NPC1 prom act: qHTS Assay for NPC1 Promoter Activators; Huh7 NPC1 promoter luciferase reporter, 24 h; Potency, µM (doses to about 9.22 µM), without a hit: at the top dose activation, most hits filed as activators; actives 2.4% (n = 320,000); AID 485313, 2010; further: % of control where 0% means no effect; nearly all actives have a fitted effect of over 60% in size
#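 Compounds in DMSO were transferred onto Huh7 NPC1-luciferase reporter cells pre-incubated 2 h; after 24 h at 37 °C, Amplite reagent was dispensed and luminescence recorded 10 min later.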
# ELG1 genotox: qHTS screen for small molecules that induce genotoxicity in human embryonic kidney (HEK293T) cells expressing luciferase-tagged ELG1; AID 504466, 2011; HEK293T ELG1-luciferase reporter, luminescence, 16 h; Potency, µM (doses to about 46 µM), for the others: at the highest dose activity change, positive = activation, most hits filed as activators; actives 1.3% (n = 330,000); further: % of control where 0% means no effect; nearly all actives have a fitted effect of over 60% in size
#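 Genotoxicity was scored as increased ELG1-luciferase reporter signal, measured by ONE-Glo luminescence (30 min, room temperature). Compound or vehicle exposure of the HEK293T reporter cells lasted 16 hr at 37°C.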
# ELG1 repair inh: qHTS screen for small molecules that inhibit ELG1-dependent DNA repair in human embryonic kidney (HEK293T) cells expressing luciferase-tagged ELG1; Potency, µM (highest dose often 46.1 µM), for the others: top-dose activity change, negative = inhibition, actives largely listed as inhibitors; actives 2.3% (n = 330,000); HEK293T ELG1-luciferase reporter, luminescence, 16 h; DNA damage induced by 5-fluorouridine; further: on the % scale 0 is the no-effect control and ±100 the full control effect; nearly all actives have a fitted effect of over 55% in size
#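 Cells (2,000 per well) received 5-fluorouridine plus test compound or DMSO and were incubated 16 hr at 37 °C, 5% CO2. Luciferase activity was read by luminescence 30 min after ONE-Glo addition; signal suppression marked inhibition of damage-induced ELG1 function.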
# Rab9 prom act: qHTS Assay for Rab9 Promoter Activators. Huh7 Rab9 promoter-luciferase reporter, luminescence, 24 h. AID 485297, 2010. Potency, µM (top dose mostly 9.22 µM), for the others: at the top dose activation, negative = inhibition, actives largely listed as activators. actives 2.8% (n = 320,000); further: % of control where 0% means no effect; nearly all actives have a fitted effect of over 60% in size
#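 Cells were plated at 1500 per well in reduced-serum medium with 10% FBS and left 2 h. Compound in DMSO was then added for 24 h at 37 °C. Reporter signal was read by luminescence after 10 min with luciferase detection reagent.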
# FLuc counter: qHTS profiling assay for firefly luciferase inhibitor/activator using purifed enzyme and Km concentrations of substrates (counterscreen for miR-21 project); Potency, µM (doses to about 57.5 µM), without a hit: at the highest dose activity change, negative = inhibition, hits mostly inhibitors; AID 588342, 2011; purified FLuc, Km substrates, luminescence inhibition; Luciferin 4-monooxygenase (Photinus pyralis), P08659; actives 6.9% (n = 360,000);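 further: plate controls were vehicle for no effect and reference inhibitor for full effect; nearly all actives have a fitted effect of over 55% in size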
# Target sequence (P08659 whole entry, looked up): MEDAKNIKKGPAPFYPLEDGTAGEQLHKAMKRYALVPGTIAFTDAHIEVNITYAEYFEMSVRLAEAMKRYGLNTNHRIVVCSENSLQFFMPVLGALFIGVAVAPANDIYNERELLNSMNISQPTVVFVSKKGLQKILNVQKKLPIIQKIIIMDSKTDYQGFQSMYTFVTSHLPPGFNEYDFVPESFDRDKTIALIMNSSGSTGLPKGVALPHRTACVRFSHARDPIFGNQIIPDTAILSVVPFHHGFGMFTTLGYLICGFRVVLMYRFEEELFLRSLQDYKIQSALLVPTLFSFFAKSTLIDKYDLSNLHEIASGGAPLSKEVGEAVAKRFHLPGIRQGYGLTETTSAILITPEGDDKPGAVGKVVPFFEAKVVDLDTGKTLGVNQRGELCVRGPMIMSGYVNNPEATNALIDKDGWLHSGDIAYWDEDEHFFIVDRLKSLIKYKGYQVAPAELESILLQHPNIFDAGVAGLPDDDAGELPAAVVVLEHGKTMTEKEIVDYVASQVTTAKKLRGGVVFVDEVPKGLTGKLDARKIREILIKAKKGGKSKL
#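 Biochemical qHTS of compounds, final roughly 60 µM downward over six points, against 10 nM purified firefly luciferase using Km concentrations of substrates (10 uM D-luciferin, 10 uM ATP) in Tris acetate pH 7.5 buffer; luminescence output.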
# Starred values were filed as active, the others as inactive; ? = inconclusive; . = not tested or not shown; [ ] = remark or other dose. The call rests on the fitted dose curve; in most records, active means well fitted curve in the direction sought with a large enough effect; inconclusive means small, poorly fitted or top-dose-only effect, or another doubt; inactive means no such curve, though single readings can be large; an effect the other way counts as inactive or inconclusive. Potency means the concentration at half of the fitted maximal effect.
SMILES,SMN2 splice up,NPC1 prom act,ELG1 genotox,ELG1 repair inh,Rab9 prom act,FLuc counter
CCCCOc1ncnc2c1[nH]c1ccc(F)cc12,-56%,-14%,-1%,?,-25%,2.7µM*
Cc1ccc(C(=O)Nc2ccccc2C(=O)NCc2ccco2)cc1S(=O)(=O)N1CCCCC1,-6%,-1%,-4%,12µM*,-2%,-15%
Cn1nc2sc3ccccc3n2c(=O)c1=O,.,11%,-2%,30%,-5%,-2%
Cc1ccc(C(=O)Nc2ccc3c(c2)OCO3)cc1S(=O)(=O)N1CCCC1,24%,?,-5%,-1%,?,12µM*
CCn1cc(Br)c(C(=O)Nc2cccc(Cl)c2)n1,11µM*,4µM*,?,?,2µM*,?
COc1ccc(-c2nc(CSCC(=O)NC3CC3)c(C)o2)cc1OC,.,0%,0%,2%,0%,0%
CCOC(=O)c1sc2nc(CC(=O)OC)nc(NCc3ccc(F)cc3)c2c1C,-57%,-16%,-10%,?,-15%,-1%
O=C(Nc1sc2c(c1C(=O)O)CCC2)c1ccccc1,10µM*,26%,23%,?,?,15µM*
CN1CCN(CC(=O)Nc2nc3c(s2)CCCC3)CC1,.,8%,0%,?,10%,-5%
O=C(c1cnsn1)N1CCCC(Nc2ccc(F)c(F)c2)C1 (stereo unspecified),.,-2%,-1%,29%,2%,1%
COC(=O)[C@H]1[C@@H](C)N(Cc2ccccc2)C(=O)N[C@H]1c1ccccc1,-1%[9.22 µM],.,.,.,.,.
CC(C)C[C@@H](CC(=O)N[C@@H](CCC(=O)O)CC(=O)O)NC(=O)[C@@H]1CNCC[C@H]1NC(=O)C[C@H](CCCN)NC(=O)C[C@H](Cc1c[nH]c2ccccc12)NC(=O)[C@@H]1CNCC[C@H]1N,10%,.,.,.,.,.
COc1ccc(CCNS(=O)(=O)c2ccc(N3CCCCS3(=O)=O)cc2)cc1OC,.,.,.,.,.,-1%
O=c1c2ccccc2nc(SCCN2CCCCC2)n1CCc1ccccc1,.,0%,1%,4%,0%,?
Cc1nnc(N/N=C/c2cccc(C(F)(F)F)c2)n1N,.,-2%,-4%,-5%,-1%,-1%
Cc1nc(NC(=O)c2ccccc2)sc1-c1csc(Nc2ccc(Cl)cc2)n1,-29%,-5%,1%,?,-6%,8.5µM*
Oc1ccc(/C=N/N=C/c2ccc(O)c(O)c2)cc1O,.,-6%,11%,3%,-2%,15µM*
Cc1cc(C)c2cc(C(O)c3nnnn3Cc3ccccc3)c(=O)[nH]c2c1 (stereo unspecified),10%,-3%,1%,14%,-8%,3%
Cc1nc2scc(-c3ccccc3)c2c(=O)o1,-18%,0%,-2%,?,2%,2%
O=C(CN1CCCCC1)Nc1ccccc1Oc1ccccc1,.,-2%,-2%,-20%,-3%,3%
Cc1ccc(N2CCN(c3nc4ccc(C)cc4n4nnnc34)CC2)c(C)c1,.,.,.,.,.,2%
CCCC(=O)OCC(=O)Nc1ccc(N=Nc2ccccc2)cc1,16µM*,2.2µM*,21µM*,?,3.5µM*,9.5µM*
Cc1ccc(C(=O)C[n+]2ccc(Cc3ccccc3)cc2)cc1,-72%,-12%,-9%,7.3µM*,3%,-3%
CCN(CC)c1ccc(C=Nc2ccc(C#N)cc2)c(O)c1,-7%,0%,9%,-1%,1%,-12%
CCOc1ccc(/C=C2/Sc3ccc(C(=O)NCC4CCCO4)cc3N(C)C2=O)cc1OC (stereo unspecified),.,-4%,1%[9.26 µM],18µM*,-1%,-20%
SMILES,SMN2 splice up,NPC1 prom act,ELG1 genotox,ELG1 repair inh,Rab9 prom act,FLuc counter
COc1cccc(Nc2c3c(nc4nncn24)CCC3)c1,-2%,.,.,.,.,1%
CCc1ccc(NC(=O)CN(c2ccc(Cl)cc2)S(=O)(=O)c2ccsc2C(=O)OC)cc1,.,.,.,.,.,3%
O=C(O)CCCC(=O)Nc1cccc(-c2nc3ccccc3[nH]2)c1,-3%,-2%,0%,0%,1%,12µM*
Cc1cccc(C(=O)Nc2ccccc2OCc2cc(=O)n3cc(C)ccc3n2)c1,.,.,.,.,.,1%
COC1CCCCC1Nc1ccc(C)c(C)c1 (stereo unspecified),-3%,-4%,1%,-9%,-8%,0%
CC(C)=CCN1CCN(Cc2cnc(N3CCOCC3)s2)CC1CCO (stereo unspecified),.,3.2µM*,?,?,2.8µM*,2.1µM*
O=C(Nc1nc(-c2ccc3c(c2)OCCO3)cs1)C1CCCC1,11µM*,?,?,?,2.2µM*,7.6µM*
COC(=O)c1ccc(C(=O)OC)c(NC(=O)C2CCCO2)c1 (stereo unspecified),.,1%,1%,11%,9%,4%
COc1ccc(C2=NN(CN3C(=O)C(=O)c4ccccc43)C(c3ccc(OC)cc3)C2)cc1 (stereo unspecified),10µM*,?,?,?,3.5µM*,?
COc1ccc(-c2nnc(-c3ccc(Br)o3)o2)cc1OC,.,27%,?,?,22%,?
C(=N\c1nc2ccccc2n1Cc1ccccc1)/c1cccs1,-14%,1%,-11%,?,4%,13µM*
Cc1cccc(OCCn2c(=O)n(C)c3ccccc32)c1,13µM*,3.2µM*,6.5µM*,?,1.8µM*,15µM*
O=C(NCc1ccco1)c1cc2ccccc2o1,9%,11%,8%,?,1%,?
O=C(c1ccccc1F)N1CCN(c2ccc([N+](=O)[O-])c(NCc3cccnc3)c2)CC1,.,2%,-4%,?,-2%,-1%
COc1ccc(/C=N/Nc2ccccc2C(=O)O)cc1Cn1cc([N+](=O)[O-])cn1,.,27%,12%,13%,22%,19µM*

# Compound activity from PubChem.
